Pf growth 48h – inhibits P. falciparum growth in the first generation, 48 h; AID 504832; P. falciparum luciferase growth in erythrocytes, 48 h; Potency, µM (titrated, usually from 28.7 µM), for the others: at the highest dose activity change, negative = inhibition, actives largely listed as inhibitors; hit rate 5.9% among 310,000
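Parasite viability was followed by luminescence of a genomically integrated firefly luciferase. Cultures held 0.1% parasitemia at 2% hematocrit (final), incubated under 5% CO2 at 37 C.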
Pf growth 96h – inhibits malaria parasite growth, 96 h. Potency, µM (series often up to 28.7 µM), for inactives: at the highest dose activity change, negative = inhibition, hits mostly inhibitors. hit rate 6.9% among 320,000. P. falciparum luciferase reporter growth, 96 h
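Parasite growth measured via integrated firefly luciferase reporter in P. falciparum. Infected erythrocytes at 2% hematocrit, 0.05% parasitemia final were treated 96 hours at 37 C under 5% CO2, and luminescence was read.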
AMA1 RON2 block – disrupts binding of P. falciparum AMA1 to RON2; AID 720542; Potency, µM (series often up to 58.2 µM), without a hit: at the highest dose activity change, negative = inhibition, hits mostly inhibitors; AlphaScreen AMA1-biotinylated RON2 peptide binding; hit rate 0.2% among 360,000;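 further: 0% = vehicle wells and -100% = peptide control; nearly all actives have a fitted effect of over 45% in size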
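AMA1 (3D7) with his tag at 25 nM final met compounds first, then biotinylated RON2 peptide at 25 nM; detection used donor plus acceptor beads, 10 µg/mL apiece, read by AlphaScreen after 30 min at room temperature.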
HCV inh – inhibitors of hepatitis C virus infection; Huh7.5.1 HCVcc-Cre infection, luciferase reporter, 44 h; Potency, µM (doses to about 41.8 µM), for inactives: at the highest dose activity change, negative = inhibition, hits mostly inhibitors; hit rate 3.4% among 340,000; AID 651820
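Reporter virus HCVcc-Cre (~0.5 moi) infects cells exposed to compound; seeding density 1,000 cells/well with 4 h settling beforehand. Luminescence, 15 sec read, taken 44 h post-infection following a 15 min RT substrate incubation.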
* hit, by the source's call; [ ] = remark or other dose. Only some compounds are listed: those with a hit (about 11% of all), similar ones and a draw of the others. The call rests on the fitted dose curve; in most records, active means well fitted curve in the direction sought with a large enough effect; inconclusive means small, poorly fitted or top-dose-only effect, or another doubt; inactive means no such curve, though single readings can be large; an effect the other way counts as inactive or inconclusive. Unless noted, on the % scale 0 is the no-effect control and ±100 the full control effect; potency means the concentration at half of the fitted maximal effect.

How did CN(C)c1nc(-c2ccccn2)nnc1-c1ccccc1 do in these assays?
Pf growth 96h: 2.1µM*; AMA1 RON2 block: 9%; HCV inh: inconclusive

How did Clc1ccc(-c2nnc(NCc3ccccc3)c3ccccc23)cc1 do in these assays?
Pf growth 48h: inconclusive; Pf growth 96h: inconclusive; AMA1 RON2 block: -21%; HCV inh: inconclusive

How did CCCOc1c(Br)cc(C(=O)OCc2cc(=O)n3ccsc3n2)cc1OC do in these assays?
AMA1 RON2 block: 3%; HCV inh: inconclusive

How did c1ccc2c(c1)N1CCCN=C1N2CCN1CCCCC1 do in these assays?
Pf growth 48h: inconclusive; Pf growth 96h: 11%; AMA1 RON2 block: -8%; HCV inh: inconclusive

How did CC(=O)Nc1ccc(S(=O)(=O)N2CCN(c3cnn(C)c(=O)c3Cl)CC2)cc1 do in these assays?
Pf growth 48h: -23%; Pf growth 96h: 3%; AMA1 RON2 block: -13%; HCV inh: 5%

How did Cc1[nH]c2ccccc2c1SCCNC(=O)c1ccc(S(=O)(=O)N2CCCC2)cc1 do in these assays?
Pf growth 48h: inconclusive; Pf growth 96h: 13µM*; AMA1 RON2 block: -12%; HCV inh: inconclusive

How did COCCN(C(=O)Nc1ccccc1)C(C)c1cccnc1 (stereo unspecified) do in these assays?
Pf growth 96h: 5.2µM*; AMA1 RON2 block: -7%; HCV inh: 8%

Results for CCN(CC)C(=O)Cn1cc(S(=O)(=O)CC(=O)Nc2ccc(F)cc2)c2ccccc21 ?
AMA1 RON2 block: -8%; HCV inh: -3%

Results for CC1=CC(C)(C)NC(=S)N1c1ccc(N(C)C)cc1 ?
AMA1 RON2 block: -6%; HCV inh: 4%

Results for CC(=O)Nc1nc2n(n1)C(c1ccccc1)C=C(c1ccccc1)N2 (stereo unspecified) ?
Pf growth 48h: -5%; Pf growth 96h: 5.2µM*; AMA1 RON2 block: 29%; HCV inh: 17%

Results for Cc1ccc(N(CCC#N)C(=O)COC(=O)c2ccccc2SCC(=O)N2CCCC2)cc1 ?
Pf growth 48h: inconclusive; Pf growth 96h: inconclusive; AMA1 RON2 block: 73%; HCV inh: inconclusive

Results for COc1ccc(O)c(/C=N/NC(=O)c2ccc(N3CCCC3=O)cc2)c1 ?
Pf growth 48h: inconclusive; Pf growth 96h: 47%; AMA1 RON2 block: 12%; HCV inh: 11µM*

How did COc1ccccc1C(=O)Nc1ccnn1C1CCN(C(=O)c2ccoc2C)CC1 do in these assays?
Pf growth 48h: 15%; Pf growth 96h: inconclusive; AMA1 RON2 block: 8%; HCV inh: 6%

What do the screens show for `O=C(Nc1ccc(Cl)cc1)Nc1ccc(N2CCCC2)c(S(=O)(=O)Nc2ccccc2Cl)c1`?
Pf growth 48h: inconclusive; Pf growth 96h: inconclusive; AMA1 RON2 block: -12%; HCV inh: 5.6µM*

Results for Oc1cccc(Nc2nc(-c3ccccc3Cl)nc3ccccc23)c1 ?
Pf growth 48h: inconclusive; Pf growth 96h: -11%; AMA1 RON2 block: -5%; HCV inh: -19%

How did Cc1n[nH]c(C)c1CCNC(=O)C1CCC(=O)N(CCc2cccc(F)c2)C1 (stereo unspecified) do in these assays?
Pf growth 48h: 24%; Pf growth 96h: inconclusive; AMA1 RON2 block: 5%; HCV inh: 11%

Results for Cc1ccc2c(c1)C1CN(C)CCC1N2C(=O)Nc1cccc(C(F)(F)F)c1 (stereo unspecified) ?
Pf growth 48h: 9.3µM*; AMA1 RON2 block: -15%; HCV inh: inconclusive

How did CCOC(CCNC(=O)c1cc(-c2cccs2)nc2ccccc12)OCC do in these assays?
Pf growth 48h: -9%; Pf growth 96h: -8%; AMA1 RON2 block: 5%; HCV inh: -30%

How did COCCCN(C(=O)Nc1ccc(C)c(C)c1)C(C)c1ccccn1 (stereo unspecified) do in these assays?
Pf growth 96h: 13µM*; AMA1 RON2 block: 73%; HCV inh: -10%

What do the screens show for `CCCCCCN1C2=NCCCN2c2ccccc21`?
Pf growth 48h: inconclusive; Pf growth 96h: 12µM*; AMA1 RON2 block: 3%; HCV inh: inconclusive

What do the screens show for `COc1ccc2nc(NC(=O)CSc3n[nH]c(N)n3)sc2c1`?
Pf growth 48h: 59%; Pf growth 96h: 68%; AMA1 RON2 block: 56%; HCV inh: inconclusive

Results for COc1cc(OC)cc(C(=O)Nc2ccc(C(=O)Nc3ccccc3OC)cc2)c1 ?
AMA1 RON2 block: 0%; HCV inh: 11µM*

Results for COc1cc2c3nnc(-c4ccc(F)cc4)c-3cn(Cc3ccccc3)c2cc1OC ?
Pf growth 48h: inconclusive; Pf growth 96h: 0.41µM*; AMA1 RON2 block: -17%; HCV inh: inconclusive

Results for N#Cc1ccccc1Oc1ccc(S(=O)(=O)N2CCCCC2)cn1 ?
Pf growth 48h: 11%; Pf growth 96h: 45%; AMA1 RON2 block: 0%; HCV inh: -7%

Results for COc1ccc(OC)c2sc(N(CCCN(C)C)C(=O)CCS(=O)(=O)c3ccccc3)nc12 ?
Pf growth 48h: inconclusive; Pf growth 96h: 20%; AMA1 RON2 block: -11%; HCV inh: inconclusive

Results for Cc1ccc(SCC(=O)NC(C)(C)C)cc1 ?
Pf growth 48h: 66%; AMA1 RON2 block: 1%; HCV inh: 22%

What do the screens show for `COC(=O)[C@@]12C[C@@H](CC(=O)NCc3ccccc3)C(=O)N(Cc3ccccc3)C1=CCC(C)(C)C2`?
AMA1 RON2 block: -16%

Results for O=S(=O)(c1ccc(Cl)c(NC(=S)N/N=C/c2ccc(O)cc2)c1)N1CCOCC1 ?
Pf growth 48h: -27%; Pf growth 96h: 3.3µM*; AMA1 RON2 block: 0%; HCV inh: inconclusive

Results for CC(=O)c1cccc(NC(=O)c2ccccc2N(C)S(=O)(=O)c2ccc(C)cc2)c1 ?
Pf growth 48h: inconclusive; Pf growth 96h: 13µM*; AMA1 RON2 block: 4%; HCV inh: 22%

How did Cc1ccc(N(CN2CCCC2=O)C(=O)c2ccc(OC(C)C)cc2)cc1 do in these assays?
Pf growth 48h: -13%; Pf growth 96h: 23%; AMA1 RON2 block: 2%; HCV inh: -3%

How did Cc1cccc2sc(N(CCCN(C)C)C(=O)c3ccc(S(=O)(=O)N4CCc5ccccc5C4)cc3)nc12 do in these assays?
Pf growth 48h: 9.3µM*; Pf growth 96h: inconclusive; AMA1 RON2 block: -6%; HCV inh: -9%

What do the screens show for `Cc1c(C(=O)N(Cc2ccccc2)C(C)C)oc2ccc(S(=O)(=O)N3CCOCC3)cc12`?
Pf growth 48h: inconclusive; Pf growth 96h: 11%; AMA1 RON2 block: -10%; HCV inh: inconclusive

High-throughput results from PubChem.
